# PubChem BioAssay (Tox21)
# Values without a mark were called inactive. Inconclusive results are not listed. Where a call stands in place of a potency, no number is given. The source made the active and inactive calls. Unless noted, the call rests on the fitted dose curve; in most records, active means well fitted curve in the direction sought with a large enough effect in the repeat runs; inconclusive means weak or mixed curves; inactive means no such curve, though single readings can be large; an effect the other way counts as inactive or inconclusive.
# What was measured:
# [1] = target: Thyrotropin-releasing hormone receptor (Homo sapiens) (UniProt P34981); experiment: qHTS assay to identify small molecule agonists of the thyrotropin-releasing hormone receptor (TRHR) signaling pathway (AID 1346891; calls by dose curve;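 further: HEK293 cells expressing TRHR with calcium dye readout; series mostly up to about 58 µM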)
# Outline: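 Agonist-mode calcium mobilisation screen: TRHR-transfected HEK293 cells cultured overnight (18 h), dye-loaded for 2 h at 37 °C, exposed to compounds, and monitored by fluorescence for 3 min.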
# [2] = Human pregnane X receptor (PXR) small molecule agonists, qHTS cell viability counter screen (AID 1346977); further: nearly all actives have a fitted effect of over 50% in size; further: potency means the concentration at half of the fitted maximal effect
# Outline: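 Measures live-cell protease fluorescence (CellTiter-Fluor) in PXR-Luc HepG2 cells treated 24hr with compounds at 37C. Cells had 5hr to attach before pin transfer of DMSO solutions.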
# [3] = Caspase-3/7 induction in HepG2 cells by small molecules, qHTS assay (AID 1346978); further: nearly all actives have a fitted effect of over 15% in size
# Outline: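 Wild-type HepG2 cells (2,000/well) were settled 5 h at 37 C, 5% CO2, then exposed to compounds in DMSO for 17 h. Caspase-3/7 activity was read by luminescence 30 min after adding Caspase-Glo 3/7 reagent at room temperature.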
# [4] = Caspase-3/7 induction in CHO-K1 cells by small molecules, qHTS cell viability counter screen (AID 1346979); further: nearly all actives have a fitted effect of over 35% in size; further: potency means the concentration at half of the fitted maximal effect
# Outline: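 In the same wells as the caspase read, viability of compound-treated wild-type CHO-K1 cells was assessed using CellTiter-Fluor, added after 16hr at 37C and measured by fluorescence following 1hr further incubation.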
# [5] = Caspase-3/7 induction in CHO-K1 cells by small molecules, qHTS assay (AID 1346980); further: nearly all actives have a fitted effect of over 15% in size
# Outline: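 Wild-type cells were seeded at 1,500 per well and settled 5 hr at 37 C, 5% CO2, then exposed to DMSO-dissolved compounds for 17 hr. Caspase-Glo 3/7 reagent was added, and luminescence was read after 30min at room temperature.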
# [6] = Caspase-3/7 induction in HepG2 cells by small molecules, qHTS cell viability counter screen (AID 1346981); further: nearly all actives have a fitted effect of over 30% in size; further: potency means the concentration at half of the fitted maximal effect
# Outline: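 In this quantitative HTS counter screen, compounds delivered in DMSO were left on unmodified HepG2 cells for 16 hr at 37 C. Viability was then determined fluorometrically with CellTiter-Fluor, in parallel with caspase-3/7 induction in the same wells.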
# [7] = target: Nuclear receptor subfamily 1 group I member 2 (Homo sapiens) (UniProt O75469); experiment: Human pregnane X receptor (PXR) small molecule agonists, qHTS assay (AID 1346982); further: nearly all actives have a fitted effect of over 35% in size; further: potency means the concentration at half of the fitted maximal effect
# Outline: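 Reporter HepG2 cells expressing PXR-Luc are cultured in charcoal-stripped FBS (5%), treated with compounds for 24 hr at 37 C, and assayed by ONE-Glo luminescence after 30 min at room temperature.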
# [8] = target: Nuclear receptor subfamily 1 group I member 2 (Rattus norvegicus) (UniProt Q9R1A7); experiment: Rat pregnane X receptor (rPXR) activation by small molecules, qHTS assay (AID 1346983); conditions: rPXR luciferase reporter cells, One-Glo luminescence, 24 h; max activation: active compounds read high; further: nearly all actives have a fitted effect of over 20% in size; further: potency means the concentration at half of the fitted maximal effect
# Outline: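 Cell-based rPXR luciferase reporter assay, 2,000 cells per well, rested 5hr at 37 C before compound addition in DMSO, then 24 hr at 37 C. One-Glo reagent was added and luminescence read after 30 min at room temperature.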
# [9] = target: Nuclear receptor subfamily 1 group I member 2 (Homo sapiens) (UniProt O75469); experiment: CYP3A4 induction through human pregnane X receptor (PXR) by small molecules, qHTS assay (AID 1346984); further: nearly all actives have a fitted effect of over 40% in size
# Outline: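 Induction measured in HepG2-based DPX-2 cells co-expressing human PXR and a CYP3A4 promoter-driven luciferase. After a 24-hour compound exposure, cells received CYP3A4 luciferin substrate at 3uM final for 3 hours, and light output was then recorded.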
# [10] = target: Nuclear receptor subfamily 1 group I member 2 (Homo sapiens) (UniProt O75469); experiment: Human pregnane X receptor (PXR) activation by small molecules, qHTS assay (AID 1346985); further: nearly all actives have a fitted effect of over 40% in size
# Outline: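 DPX-2 cells (HepG2 co-transfected with a PXR response element and a CYP3A4-promoter luciferase construct) were seeded at 2,000 per well, rested 5 hr at 37C, then exposed to DMSO-dissolved compounds for 24 hr. Activation was read as luciferase luminescence.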
# [11] = target: Acetylcholinesterase (Homo sapiens) (UniProt P22303); experiment: Acetylcholinesterase (AChE) small molecule antagonists: colormetric cell-based qHTS assay (AID 1347395; calls by dose curve; further: nearly all actives have a fitted effect of over 30% in size; further: potency means the concentration at half of the fitted maximal effect)
# Outline: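 Endogenous AChE of human neuroblastoma SH-SY5Y cells was measured with an Ellman-type DTNB/acetylthiocholine mix. Compound pretreatment lasted 30 min at 37 C; substrate reaction ran 90 min at 37 C.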
# [12] = target: Acetylcholinesterase (Homo sapiens) (UniProt P22303); experiment: Acetylcholinesterase (AChE) small molecule antagonists: enzyme-based qHTS assay (AID 1347397; calls by dose curve; further: nearly all actives have a fitted effect of over 55% in size; further: potency means the concentration at half of the fitted maximal effect); conditions: Potency: AChE enzyme activity inhibition
# Outline: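 Tox21 library chemicals are tested in qHTS format against recombinant human AChE. The enzyme, dispensed at 50 mU/mL, sits with compound for 30 min at room temperature. A DTNB–acetylthiocholine cocktail follows, and colour is read after 10 min.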
# [13] = target: Acetylcholinesterase (Homo sapiens) (UniProt P22303); experiment: Acetylcholinesterase (AChE) small molecule antagonists: fluorescence cell-based qHTS assay (AID 1347398; calls by dose curve; further: nearly all actives have a fitted effect of over 50% in size); conditions: Potency: AChE activity
# Outline: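 Cellular AChE inhibition: SH-SY5Y cells treated with test chemical for 30 min at 37 C, then acetylthiocholine hydrolysis followed over 40 min at room temperature via thiocholine-reactive Thiolite Green fluorescence (490/520 nm).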
# [14] = target: Acetylcholinesterase (Homo sapiens) (UniProt P22303); experiment: Acetylcholinesterase (AChE) small molecule antagonists: enzyme-based qHTS assay with human liver microsomes (AID 1347399; calls by dose curve; further: nearly all actives have a fitted effect of over 60% in size; further: potency means the concentration at half of the fitted maximal effect); conditions: Potency: qHTS inhibition
# Outline: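 Recombinant human AChE (50 mU/mL in the enzyme mix) and human liver microsomes (0.25 mg/mL final) were preincubated with compound and NADPH (0.25 mg/mL final) for 30 min at 37 C. Acetylthiocholine/DTNB was then added; thiocholine was read colorimetrically after 10 min at room temperature.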
# [15] = target: Cytochrome P450 2C19 (Homo sapiens) (UniProt P33261); experiment: Cytochrome P450 Family 2 Subfamily C Member 19 (CYP2C19) small molecule antagonists: luciferase reporter qHTS assay (AID 1671197); further: nearly all actives have a fitted effect of over 65% in size; further: potency means the concentration at half of the fitted maximal effect
# Outline: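 P450-Glo CYP2C19 screening system; proluciferin substrate; DMSO compound stocks; 10 min RT preincubation; NADPH regeneration, 1 h at 37C; luciferin detection reagent, 20 min RT; luminescence as RLU.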
# [16] = target: Cytochrome P450 2C9 (Homo sapiens) (UniProt P11712); experiment: Cytochrome P450 Family 2 Subfamily C Member 9 (CYP2C9) small molecule antagonists: luciferase reporter qHTS assay (AID 1671198); further: nearly all actives have a fitted effect of over 50% in size; further: potency means the concentration at half of the fitted maximal effect
# Outline: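 CYP2C9 activity was measured with a P450-Glo proluciferin substrate. Enzyme–substrate mix was held with compound for 10 min at room temperature, then NADPH regeneration solution was added for 1 h at 37C. Luciferin product was read as luminescence.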
# [17] = target: Cytochrome P450 1A2 (Homo sapiens) (UniProt P05177); experiment: Cytochrome P450 Family 1 Subfamily A Member 2 (CYP1A2) small molecule antagonists: luciferase reporter qHTS assay (AID 1671199); further: nearly all actives have a fitted effect of over 50% in size; further: potency means the concentration at half of the fitted maximal effect
# Outline: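 Steps: enzyme-substrate mix dispensed; test compounds and furafylline control pinned in; 10 min room temperature; NADPH regeneration solution added, 1 h; reaction stopped with luciferin detection reagent; luminescence read after 20 min.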
# [18] = target: Voltage-gated inwardly rectifying potassium channel KCNH2 (Homo sapiens) (UniProt Q12809); experiment: Human Ether-a-go-go-Related Gene (hERG) channel small molecule antagonists: fluorescence cell-based qHTS assay (AID 1671200)
# Outline: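 Quantitative HTS in hERG-U2OS cells: thallium entry through the channel reports activity, read as continuous 480/540 nm fluorescence over 2 min after stimulus addition.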
# [19] = target: Cytochrome P450 3A4 (Homo sapiens) (UniProt P08684); experiment: Cytochrome P450 Family 3 Subfamily A Member 4 (CYP3A4) small molecule antagonists: luciferase reporter qHTS assay (AID 1671201); further: nearly all actives have a fitted effect of over 50% in size; further: potency means the concentration at half of the fitted maximal effect
# Outline: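 Inhibition of CYP3A4 is measured as loss of light: the enzyme converts a proluciferin substrate to luciferin, detected luminescently. Reaction ran 1 h at room temperature with NADPH regeneration after a 10 min compound preincubation.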
# [20] = target: Cytochrome P450 2D6 (Homo sapiens) (UniProt P10635); experiment: Cytochrome P450 Family 2 Subfamily D Member 6 (CYP2D6) small molecule antagonists: luciferase reporter qHTS assay (AID 1671196); further: nearly all actives have a fitted effect of over 50% in size; further: potency means the concentration at half of the fitted maximal effect
# Outline: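 Test chemicals meet CYP2D6 plus proluciferin substrate (10 min, RT); NADPH regenerating solution then drives turnover for 1 h. Detection reagent halts the reaction; luminescence measured after 20 min.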
# Sequence of Cytochrome P450 2C9 (Homo sapiens) (P11712 whole entry, looked up): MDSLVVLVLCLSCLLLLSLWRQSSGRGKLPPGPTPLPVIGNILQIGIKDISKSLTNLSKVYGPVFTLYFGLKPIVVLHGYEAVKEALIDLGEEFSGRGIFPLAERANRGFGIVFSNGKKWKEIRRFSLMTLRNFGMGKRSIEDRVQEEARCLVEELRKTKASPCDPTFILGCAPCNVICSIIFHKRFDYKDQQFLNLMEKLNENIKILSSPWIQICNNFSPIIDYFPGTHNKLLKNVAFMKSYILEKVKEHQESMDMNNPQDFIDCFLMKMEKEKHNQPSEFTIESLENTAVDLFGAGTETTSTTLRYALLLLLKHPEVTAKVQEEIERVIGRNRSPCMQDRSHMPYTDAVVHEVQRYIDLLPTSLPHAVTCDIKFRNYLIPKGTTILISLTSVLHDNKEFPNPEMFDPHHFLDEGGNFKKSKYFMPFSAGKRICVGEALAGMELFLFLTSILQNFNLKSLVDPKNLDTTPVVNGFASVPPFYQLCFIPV
# Sequence of Cytochrome P450 3A4 (Homo sapiens) (P08684 whole entry, looked up): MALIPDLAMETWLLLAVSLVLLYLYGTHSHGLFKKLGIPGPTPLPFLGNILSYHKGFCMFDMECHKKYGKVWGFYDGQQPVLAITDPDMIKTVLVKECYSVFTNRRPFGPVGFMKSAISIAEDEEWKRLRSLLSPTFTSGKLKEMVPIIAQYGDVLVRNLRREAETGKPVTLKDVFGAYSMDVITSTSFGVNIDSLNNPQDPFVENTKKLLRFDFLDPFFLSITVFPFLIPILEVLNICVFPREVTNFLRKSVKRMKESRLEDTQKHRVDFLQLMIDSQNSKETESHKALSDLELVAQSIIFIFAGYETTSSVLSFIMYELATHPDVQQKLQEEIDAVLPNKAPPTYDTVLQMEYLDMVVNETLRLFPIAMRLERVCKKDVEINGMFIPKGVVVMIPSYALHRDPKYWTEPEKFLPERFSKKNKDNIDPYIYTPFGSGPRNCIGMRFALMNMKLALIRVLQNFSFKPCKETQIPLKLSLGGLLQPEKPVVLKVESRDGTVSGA
# Sequence of Cytochrome P450 2D6 (Homo sapiens) (P10635 whole entry, looked up): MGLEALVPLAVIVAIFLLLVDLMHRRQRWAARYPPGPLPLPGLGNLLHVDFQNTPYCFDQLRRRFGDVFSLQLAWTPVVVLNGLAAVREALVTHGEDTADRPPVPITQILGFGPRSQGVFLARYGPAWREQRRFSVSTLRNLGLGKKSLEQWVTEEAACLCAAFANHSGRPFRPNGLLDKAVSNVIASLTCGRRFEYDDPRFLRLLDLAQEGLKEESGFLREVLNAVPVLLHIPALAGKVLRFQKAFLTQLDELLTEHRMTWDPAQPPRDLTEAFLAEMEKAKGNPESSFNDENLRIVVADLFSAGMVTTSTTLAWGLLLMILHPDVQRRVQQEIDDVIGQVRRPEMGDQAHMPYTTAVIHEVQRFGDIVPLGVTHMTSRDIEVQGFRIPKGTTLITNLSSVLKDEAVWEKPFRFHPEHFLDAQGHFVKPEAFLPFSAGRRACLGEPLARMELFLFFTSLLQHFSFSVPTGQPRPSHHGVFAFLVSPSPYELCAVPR
# Sequence of Nuclear receptor subfamily 1 group I member 2 (Homo sapiens) (O75469 whole entry, looked up): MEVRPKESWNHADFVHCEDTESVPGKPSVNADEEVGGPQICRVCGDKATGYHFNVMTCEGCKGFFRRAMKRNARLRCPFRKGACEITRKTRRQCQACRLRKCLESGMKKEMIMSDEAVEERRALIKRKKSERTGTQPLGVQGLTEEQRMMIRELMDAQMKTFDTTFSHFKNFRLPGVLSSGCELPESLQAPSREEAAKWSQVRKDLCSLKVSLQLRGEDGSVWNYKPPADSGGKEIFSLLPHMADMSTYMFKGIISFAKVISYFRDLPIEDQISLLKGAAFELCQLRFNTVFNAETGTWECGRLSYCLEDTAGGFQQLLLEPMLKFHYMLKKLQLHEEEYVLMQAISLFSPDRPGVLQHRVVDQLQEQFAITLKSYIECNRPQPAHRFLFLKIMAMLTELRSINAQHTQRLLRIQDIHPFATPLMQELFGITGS
# Sequence of Thyrotropin-releasing hormone receptor (Homo sapiens) (P34981 whole entry, looked up): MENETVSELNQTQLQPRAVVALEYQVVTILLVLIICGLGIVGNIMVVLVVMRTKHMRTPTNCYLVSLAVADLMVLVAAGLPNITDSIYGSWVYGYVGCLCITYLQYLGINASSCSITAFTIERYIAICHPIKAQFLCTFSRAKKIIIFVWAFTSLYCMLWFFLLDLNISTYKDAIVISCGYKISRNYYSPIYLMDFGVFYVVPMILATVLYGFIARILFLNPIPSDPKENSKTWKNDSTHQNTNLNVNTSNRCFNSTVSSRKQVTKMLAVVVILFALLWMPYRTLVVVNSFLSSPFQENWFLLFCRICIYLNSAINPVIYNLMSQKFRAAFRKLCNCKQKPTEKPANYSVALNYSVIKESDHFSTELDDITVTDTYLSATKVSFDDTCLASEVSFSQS
# Sequence of Acetylcholinesterase (Homo sapiens) (P22303 whole entry, looked up): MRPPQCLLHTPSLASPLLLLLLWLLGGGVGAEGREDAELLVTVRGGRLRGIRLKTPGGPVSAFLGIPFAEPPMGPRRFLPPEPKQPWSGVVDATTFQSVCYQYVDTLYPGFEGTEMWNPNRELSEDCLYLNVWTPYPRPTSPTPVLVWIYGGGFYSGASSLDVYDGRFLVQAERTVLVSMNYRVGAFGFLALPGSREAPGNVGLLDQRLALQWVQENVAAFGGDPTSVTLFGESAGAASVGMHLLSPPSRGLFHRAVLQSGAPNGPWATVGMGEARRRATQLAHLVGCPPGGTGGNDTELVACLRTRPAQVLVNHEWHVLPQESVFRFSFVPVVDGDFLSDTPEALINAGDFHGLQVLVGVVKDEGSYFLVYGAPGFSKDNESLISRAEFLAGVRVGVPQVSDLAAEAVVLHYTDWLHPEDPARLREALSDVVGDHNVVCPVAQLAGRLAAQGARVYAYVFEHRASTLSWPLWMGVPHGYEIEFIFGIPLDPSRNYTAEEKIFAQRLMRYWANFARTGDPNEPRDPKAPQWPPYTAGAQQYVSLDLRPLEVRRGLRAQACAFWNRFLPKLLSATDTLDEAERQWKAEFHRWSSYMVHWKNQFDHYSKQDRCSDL
# Sequence of Cytochrome P450 1A2 (Homo sapiens) (P05177 whole entry, looked up): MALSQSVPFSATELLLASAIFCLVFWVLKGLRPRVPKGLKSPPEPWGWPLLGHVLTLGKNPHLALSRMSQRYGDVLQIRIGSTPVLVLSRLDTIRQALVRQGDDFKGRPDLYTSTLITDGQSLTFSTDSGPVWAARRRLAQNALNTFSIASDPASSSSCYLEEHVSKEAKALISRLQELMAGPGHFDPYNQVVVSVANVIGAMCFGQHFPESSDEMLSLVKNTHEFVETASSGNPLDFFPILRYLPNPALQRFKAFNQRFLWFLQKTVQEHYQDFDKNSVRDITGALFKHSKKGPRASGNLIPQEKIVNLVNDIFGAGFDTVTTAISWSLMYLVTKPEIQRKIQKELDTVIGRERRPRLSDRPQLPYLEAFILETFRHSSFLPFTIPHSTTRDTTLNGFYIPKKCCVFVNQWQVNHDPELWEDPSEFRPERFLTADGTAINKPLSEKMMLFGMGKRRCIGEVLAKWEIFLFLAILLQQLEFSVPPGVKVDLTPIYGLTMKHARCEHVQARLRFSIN
# Sequence of Voltage-gated inwardly rectifying potassium channel KCNH2 (Homo sapiens) (Q12809 whole entry, looked up): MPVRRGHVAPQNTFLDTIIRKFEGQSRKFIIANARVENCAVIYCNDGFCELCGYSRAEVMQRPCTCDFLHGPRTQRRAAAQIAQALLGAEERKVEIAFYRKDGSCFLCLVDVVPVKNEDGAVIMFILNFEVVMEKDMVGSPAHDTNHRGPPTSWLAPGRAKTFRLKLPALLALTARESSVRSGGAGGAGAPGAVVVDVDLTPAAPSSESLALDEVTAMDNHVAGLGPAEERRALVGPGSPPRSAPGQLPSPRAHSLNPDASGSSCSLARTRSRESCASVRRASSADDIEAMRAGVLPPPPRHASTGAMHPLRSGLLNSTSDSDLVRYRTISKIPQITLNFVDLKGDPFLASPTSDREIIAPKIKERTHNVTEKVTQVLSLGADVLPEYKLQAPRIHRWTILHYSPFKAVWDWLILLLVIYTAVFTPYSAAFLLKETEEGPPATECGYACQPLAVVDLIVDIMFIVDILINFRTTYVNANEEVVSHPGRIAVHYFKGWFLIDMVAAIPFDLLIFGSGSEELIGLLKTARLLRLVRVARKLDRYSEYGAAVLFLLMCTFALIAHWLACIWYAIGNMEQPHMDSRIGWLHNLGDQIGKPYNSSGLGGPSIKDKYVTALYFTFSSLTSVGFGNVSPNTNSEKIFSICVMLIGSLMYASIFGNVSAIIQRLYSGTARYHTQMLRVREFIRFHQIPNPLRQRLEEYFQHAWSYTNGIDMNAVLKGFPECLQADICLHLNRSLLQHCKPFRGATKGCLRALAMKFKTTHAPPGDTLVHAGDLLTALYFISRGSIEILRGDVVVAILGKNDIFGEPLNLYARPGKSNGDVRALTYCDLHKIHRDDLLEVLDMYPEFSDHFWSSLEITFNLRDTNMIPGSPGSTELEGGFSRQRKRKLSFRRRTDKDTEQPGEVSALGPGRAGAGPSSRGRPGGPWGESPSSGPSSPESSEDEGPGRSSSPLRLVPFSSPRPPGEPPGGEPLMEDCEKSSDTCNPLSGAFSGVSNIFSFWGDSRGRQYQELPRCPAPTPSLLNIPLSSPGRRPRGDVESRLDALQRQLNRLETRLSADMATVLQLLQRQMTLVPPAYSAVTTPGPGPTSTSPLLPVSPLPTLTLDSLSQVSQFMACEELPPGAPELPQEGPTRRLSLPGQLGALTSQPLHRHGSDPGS
smiles,measurement,setting,value
O=[N+]([O-])C(Br)(CO)CO,Potency,[1],inactive
same,Potency,[2],inactive
same,Potency,[3],inactive
same,Potency,[4],61.1 µM (active)
same,Potency,[5],inactive
same,Potency,[6],inactive
same,Potency,[7],inactive
same,max activation,[8],-5.03%
same,Potency,[9],inactive
same,Potency,[10],inactive
same,Potency,[11],79.6 µM (active)
same,Potency,[12],63.3 µM (active)
same,Potency,[13],inactive
same,Potency,[14],71 µM (active)
same,Potency,[15],6.33 µM (active)
same,Potency,[16],5.03 µM (active)
same,Potency,[17],17.8 µM (active)
same,Potency,[18],inactive
same,Potency,[19],inactive
O=S1(=O)OC(c2cc(Br)c(O)c(Br)c2)(c2cc(Br)c(O)c(Br)c2)c2ccccc21,Potency,[1],inactive
same,Potency,[2],12.5 µM (active)
same,Potency,[3],inactive
same,Potency,[4],25 µM (active)
same,Potency,[5],inactive
same,Potency,[6],25 µM (active)
same,Potency,[7],inactive
same,Potency,[11],inactive
same,Potency,[12],inactive
same,Potency,[13],inactive
same,Potency,[14],inactive
same,Potency,[20],58 µM (active)
same,Potency,[15],73 µM (active)
same,Potency,[16],16.3 µM (active)
same,Potency,[17],32.6 µM (active)
same,Potency,[18],inactive
Clc1cccc2ccccc12,Potency,[1],inactive
same,Potency,[2],inactive
same,Potency,[3],inactive
same,Potency,[4],inactive
same,Potency,[5],inactive
same,Potency,[6],inactive
same,Potency,[7],inactive
same,Potency,[11],inactive
same,Potency,[12],inactive
same,Potency,[13],inactive
same,Potency,[14],inactive
same,Potency,[20],inactive
same,Potency,[15],inactive
same,Potency,[18],inactive
same,Potency,[19],inactive
BrCCCCBr,Potency,[1],inactive
same,Potency,[2],inactive
same,Potency,[3],inactive
same,Potency,[4],inactive
same,Potency,[5],inactive
same,Potency,[6],inactive
same,Potency,[7],inactive
same,Potency,[11],inactive
same,Potency,[12],inactive
same,Potency,[13],inactive
same,Potency,[14],inactive
same,Potency,[20],inactive
same,Potency,[15],inactive
same,Potency,[16],inactive
same,Potency,[18],inactive
same,Potency,[19],inactive
CC(=O)[C@H]1CC[C@H]2[C@@H]3CC[C@H]4C[C@](C)(O)CC[C@]4(C)[C@H]3CC[C@]12C,Potency,[1],inactive
same,Potency,[2],inactive
same,Potency,[3],inactive
same,Potency,[4],inactive
same,Potency,[5],inactive
same,Potency,[6],inactive
same,Potency,[7],inactive
same,Potency,[8],3.98 µM (active)
same,Potency,[9],inactive
same,Potency,[10],inactive
same,Potency,[11],inactive
same,Potency,[12],inactive
same,Potency,[13],inactive
same,Potency,[20],inactive
same,Potency,[15],inactive
same,Potency,[16],inactive
same,Potency,[18],inactive
same,Potency,[19],inactive
CC(=O)CCC(C)=O,Potency,[1],inactive
same,Potency,[2],inactive
same,Potency,[3],inactive
same,Potency,[4],inactive
same,Potency,[5],inactive
same,Potency,[6],inactive
same,Potency,[7],inactive
same,Potency,[11],inactive
same,Potency,[12],inactive
same,Potency,[13],inactive
same,Potency,[14],inactive
same,Potency,[20],inactive
same,Potency,[15],inactive
same,Potency,[16],inactive
same,Potency,[17],inactive
same,Potency,[18],inactive
same,Potency,[19],inactive
CCCCC(CC)COP(=O)(Oc1ccccc1)Oc1ccccc1 (stereo unspecified),Potency,[1],inactive
same,Potency,[2],inactive
same,Potency,[3],inactive
same,Potency,[4],inactive
same,Potency,[5],inactive
same,Potency,[6],inactive
same,Potency,[7],7.7 µM (active)
same,Potency,[11],inactive
same,Potency,[12],inactive
same,Potency,[13],inactive
same,Potency,[14],inactive
same,Potency,[20],inactive
same,Potency,[15],2.83 µM (active)
same,Potency,[17],25.2 µM (active)
same,Potency,[19],5.64 µM (active)
